According to article PMC3218832:

Columns and labels:
Experiment in all cases: protein binding microarray; high values mean tight binding
Conditions in all cases: dsDNA, one strand shown
RELARELA (p65 homodimer) = RELARELA (p65 homodimer) (Homo sapiens, UniProt Q04206 1-307)
p50p50 homodimer = p50p50 homodimer (Homo sapiens, UniProt P19838 7-356)
p52p52 homodimer = molecular target: T1, p52p52 homodimer (Homo sapiens, UniProt Q00653 4-332)
T1 sequence: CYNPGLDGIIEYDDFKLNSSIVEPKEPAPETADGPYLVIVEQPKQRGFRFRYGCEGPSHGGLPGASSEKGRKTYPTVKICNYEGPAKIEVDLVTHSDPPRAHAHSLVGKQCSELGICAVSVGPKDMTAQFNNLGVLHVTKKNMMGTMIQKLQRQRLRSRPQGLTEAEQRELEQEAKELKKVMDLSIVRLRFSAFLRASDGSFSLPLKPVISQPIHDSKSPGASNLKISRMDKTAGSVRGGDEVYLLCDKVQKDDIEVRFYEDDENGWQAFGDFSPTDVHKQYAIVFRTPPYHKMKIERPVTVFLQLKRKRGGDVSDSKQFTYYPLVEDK

[1] = molecular target: RELA (p65) subunit of heterodimer;p50 subunit (Homo sapiens;Homo sapiens, UniProt Q04206;P19838 1-307;7-356)
RELA (p65) subunit of heterodimer;p50 subunit, sequence (Q04206 1-307, chain 1 of 2): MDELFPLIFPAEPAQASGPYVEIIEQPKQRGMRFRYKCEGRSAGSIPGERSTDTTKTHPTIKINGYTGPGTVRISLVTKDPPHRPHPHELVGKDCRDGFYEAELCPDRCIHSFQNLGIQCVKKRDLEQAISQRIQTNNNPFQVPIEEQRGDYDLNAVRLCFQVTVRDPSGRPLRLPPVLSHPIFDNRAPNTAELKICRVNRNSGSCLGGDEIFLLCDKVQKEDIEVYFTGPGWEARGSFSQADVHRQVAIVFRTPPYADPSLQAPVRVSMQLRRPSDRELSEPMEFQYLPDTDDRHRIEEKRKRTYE
RELA (p65) subunit of heterodimer;p50 subunit, sequence (P19838 7-356, chain 2 of 2): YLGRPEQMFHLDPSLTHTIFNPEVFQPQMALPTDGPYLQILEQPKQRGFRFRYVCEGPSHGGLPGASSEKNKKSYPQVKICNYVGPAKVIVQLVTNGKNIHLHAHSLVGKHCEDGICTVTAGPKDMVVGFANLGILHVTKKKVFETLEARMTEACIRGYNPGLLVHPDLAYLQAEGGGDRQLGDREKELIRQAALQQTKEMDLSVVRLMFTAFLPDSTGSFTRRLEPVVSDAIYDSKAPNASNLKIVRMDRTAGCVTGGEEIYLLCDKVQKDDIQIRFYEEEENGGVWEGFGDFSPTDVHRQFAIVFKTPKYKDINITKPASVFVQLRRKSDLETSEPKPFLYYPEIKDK

[2] = molecular target: RELA (p65) subunit of heterodimer;p52 subunit (Homo sapiens;Homo sapiens, UniProt Q04206;Q00653 1-307;4-332)
RELB subunit;p50 subunit = RELB subunit;p50 subunit (Homo sapiens;Homo sapiens, UniProt Q01201;P19838 120-401;7-356)
RELB subunit;p52 subunit = molecular target: T2, RELB subunit;p52 subunit (Homo sapiens;Homo sapiens, UniProt Q01201;Q00653 120-401;4-332)
T2 sequence 1: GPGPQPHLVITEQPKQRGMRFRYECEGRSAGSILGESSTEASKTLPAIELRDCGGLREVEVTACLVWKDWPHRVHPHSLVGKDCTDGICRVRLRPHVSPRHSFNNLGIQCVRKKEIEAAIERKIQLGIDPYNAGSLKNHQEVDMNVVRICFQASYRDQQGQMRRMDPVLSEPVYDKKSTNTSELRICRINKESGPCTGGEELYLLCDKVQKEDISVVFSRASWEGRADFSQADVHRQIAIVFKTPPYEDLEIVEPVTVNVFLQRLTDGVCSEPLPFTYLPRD
T2 sequence 2: T1 sequence

[3] = molecular target: C-Rel subunit;p50 subunit (Homo sapiens;Homo sapiens, UniProt Q04864;P19838 1-285;7-356)
[4] = molecular target: T3, C-Rel subunit;p52 subunit (Homo sapiens;Homo sapiens, UniProt Q04864;Q00653 1-285;4-332)
T3 sequence 1: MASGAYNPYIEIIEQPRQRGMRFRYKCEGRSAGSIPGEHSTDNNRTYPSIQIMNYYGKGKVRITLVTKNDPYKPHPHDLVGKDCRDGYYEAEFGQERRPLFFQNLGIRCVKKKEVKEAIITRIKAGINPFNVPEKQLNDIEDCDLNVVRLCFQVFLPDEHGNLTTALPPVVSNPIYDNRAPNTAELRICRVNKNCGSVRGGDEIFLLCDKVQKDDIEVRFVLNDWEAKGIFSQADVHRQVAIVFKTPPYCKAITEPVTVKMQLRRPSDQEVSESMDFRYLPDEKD
T3 sequence 2: T1 sequence

p50p50 homodimer, sequence (P19838 7-356): as the sequence (P19838 7-356, chain 2 of 2) above
RELARELA (p65 homodimer), sequence (Q04206 1-307): as the sequence (Q04206 1-307, chain 1 of 2) above

| Sequence | binding signal (RELARELA (p65 homodimer)) [z-score] | binding signal (p50p50 homodimer) [z-score] | binding signal (p52p52 homodimer) [z-score] | binding signal [1] [z-score] | binding signal [2] [z-score] | binding signal (RELB subunit;p50 subunit) [z-score] | binding signal (RELB subunit;p52 subunit) [z-score] | binding signal [3] [z-score] | binding signal [4] [z-score] |
| --- | --- | --- | --- | --- | --- | --- | --- | --- | --- |
| AGAGGTCTCCC | 0.0815 | -0.751 | -0.27 | -0.391 | -0.315 | -0.0782 | -0.00582 | -0.507 | -0.363 |
| GAATTCGCCCT | 0.00849 | -0.928 | -0.505 | -0.461 | -0.517 | -0.698 | -0.722 | -0.531 | -0.36 |
| GGATATCTCCC | 0.156 | 0.192 | 0.0332 | 0.149 | 0.0232 | 0.028 | -0.143 | -0.122 | -0.036 |
| CGGATCTTCCT | 0.45 | -1.67 | -0.691 | -0.69 | -0.836 | -1.21 | -0.889 | -0.859 | -0.666 |
| GAGAACTCCCC | 0.725 | 1.15 | 1.06 | 1.34 | 1.05 | 1.1 | 0.794 | 0.916 | 0.92 |
| CAATGTTCCCT | 0.185 | 0.396 | 0.137 | -0.019 | -0.0733 | 0.0726 | 0.0791 | 0.0457 | -0.175 |
| CAGTTTATCCC | 0.419 | -0.117 | 0.0692 | -0.133 | -0.195 | -0.213 | -0.287 | 0.0891 | -0.0511 |
| GGATGATTCCT | 0.0919 | -1.32 | -0.648 | -0.708 | -0.749 | -0.941 | -0.913 | -0.706 | -0.54 |
| AAAAGTCTCCC | 0.0565 | 0.0889 | -0.045 | 0.215 | 0.0155 | 0.205 | 0.142 | 0.0274 | -0.177 |
| AGATGTTTCCC | 1.63 | 0.332 | 0.359 | 0.89 | 0.674 | 0.348 | 0.51 | 1.05 | 0.783 |
| GAAAACCCCCT | 1.83 | 1.6 | 2.75 | 2.46 | 2.59 | 3.02 | 2.62 | 1.99 | 2.86 |
| CGGTTCCCCCC | 0.357 | 1.52 | 1.57 | 2.24 | 1.89 | 2.3 | 2.23 | 1.85 | 1.73 |
| CGATACACCCT | -0.54 | -0.733 | -0.36 | -0.642 | -0.613 | -0.424 | -0.507 | -0.73 | -0.561 |
| GGGGTCGCCCC | 0.508 | 0.472 | 2.74 | 1.36 | 2.18 | 1.44 | 1.61 | 0.866 | 1.5 |
| GAAAGTGTCCT | 0.0215 | -1.58 | -0.464 | -0.843 | -0.45 | -0.858 | -0.525 | -0.958 | -0.375 |
| GAATGTTTCCC | 2.03 | 0.423 | 0.332 | 1.09 | 0.797 | 0.422 | 0.655 | 1.2 | 0.614 |
| GAAGTTTCCCC | 2.24 | 1.35 | 2 | 2.3 | 1.99 | 2.19 | 2.19 | 1.89 | 1.71 |
| GAGTGCGCCCC | -0.402 | -0.17 | -0.0852 | -0.178 | 0.0378 | -0.305 | -0.0411 | -0.0592 | -0.0203 |
| AAGTTCACCCC | -0.0981 | 0.184 | 0.0438 | -0.0301 | -0.0961 | 0.292 | 0.317 | 0.451 | 0.174 |
| CAGAAGTCCCT | 0.471 | 1.51 | 1.62 | 1.88 | 1.35 | 2.02 | 1.86 | 1.39 | 0.987 |
| CGGTACATCCC | 0.722 | 0.342 | 1.69 | 0.384 | 0.93 | 0.529 | 0.811 | 0.0779 | 0.879 |
| GGGTTTGCCCT | 1.25 | -0.184 | 0.265 | 0.277 | 0.423 | -0.518 | -0.154 | 0.409 | 0.225 |
| CGGGACTCCCC | 1.91 | 0.81 | 2.76 | 1.88 | 1.9 | 1.59 | 1.87 | 1.93 | 2.5 |
| AAAGATGTCCC | 0.336 | 0.646 | 0.345 | 0.492 | 0.185 | 0.741 | 0.487 | 0.497 | -0.0919 |
| CAAAGGCTCCT | -0.998 | -1.36 | -0.784 | -1.16 | -1.16 | -1.21 | -1.07 | -1.99 | -1.13 |
| AGAGTCATCCT | -0.641 | -2.61 | -0.647 | -1.23 | -0.868 | -1.06 | -0.873 | -1.63 | -1.09 |
| GGGTGTTCCCC | 1.97 | 0.783 | 3.21 | 2.14 | 2.7 | 2.21 | 2.06 | 1.68 | 2.56 |
| AAGTTTCCCCT | 1.76 | 1.73 | 2.41 | 2.47 | 2.06 | 2.72 | 2.65 | 2.01 | 1.96 |
| CGAGAAATCCC | 1.4 | 0.819 | 0.839 | 0.872 | 0.718 | 0.773 | 0.543 | 0.883 | 0.451 |
| GAAGGTCTCCT | -0.533 | -2.58 | -0.69 | -0.982 | -0.897 | -1.22 | -1.02 | -1.58 | -0.76 |
